Source: the supplement of paper PMC10849652
Of roughly 8,800 targets only a part is listed; those with a hit were picked by preference. About 0.5% of all pairs of compound and target were hits. Unmarked numbers belong to inactive results.

Legend:
Experiment in all cases: log2 fold change, soluble protein after heating vs DMSO (PISA); higher = thermal stabilisation; K562 lysate, 10 uM; active = over 0.2 and 3.5 SD of the protein, either way, in both replicates (recomputed)
[1] = compound: CCCS(=O)(=O)Nc1ccc(F)c(C(=O)c2c[nH]c3ncc(-c4ccc(Cl)cc4)cc23)c1F [vemurafenib]
Outline: (§1)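 Dounce homogenisation of K562 pellets in PBS pH 7.4 with 1 mM MgCl2 produced a crude extract, used at 1 mg/mL protein. Exposure to 10 μM compound lasted 30 min, and aliquots were then heated for 3 min across 48°C-58°C, pooled and brought to 0.5% NP-40 at 4°C. The supernatant after 21,000xg for 90 min was quantified by TMTpro 16plex LC-MS/MS with channel sums equalised. Duplicate values are given as log-two fold change in thermal stability relative to solvent controls.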

[2] = compound: CCCS(=O)(=O)Nc1ccc(F)c(C(=O)c2c[nH]c3ncc(Cl)cc23)c1F
Outline: as §1

[3] = compound: CCN(CCCOc1ccc2c(Nc3cc(CC(=O)Nc4cccc(F)c4)[nH]n3)ncnc2c1)CCOP(=O)(O)O [barasertib]
Outline: as §1

[4] = compound: CC[C@@H]1C(=O)N(C)c2cnc(Nc3ccc(C(=O)NC4CCN(C)CC4)cc3OC)nc2N1C1CCCC1
Outline: as §1

[5] = compound: CC[C@@H]1C(=O)N(C)c2cnc(Nc3ccc(C(=O)N[C@H]4CC[C@H](N5CCN(CC6CC6)CC5)CC4)cc3OC)nc2N1C(C)C [volasertib]
Outline: as §1

[6] = compound: CCn1c(C(=O)N(C2CC2)C2CC2)cc2c3c(ncn3C)c(Nc3cc(C)n(C)n3)nc21
Outline: as §1

[7] = compound: CCn1cc(-c2ccnc3[nH]c(-c4cccc(CN(C)C)c4)cc23)c(-c2ccc(NC(=O)N(C)C)cc2)n1
Outline: as §1

[8] = compound: CN1CCC(CNc2ccc3ncc(-c4cccc(OC(F)(F)F)c4)n3n2)CC1
Outline: as §1

[9] = compound: CN1CCN(CCOc2cc(OC3CCOCC3)c3c(Nc4c(Cl)ccc5c4OCO5)ncnc3c2)CC1 [saracatinib]
Outline: as §1

[10] = compound: CN1CCN(c2nc(C3=C(c4c[nH]c5ccccc45)C(=O)NC3=O)c3ccccc3n2)CC1 [sotrastaurin]
Outline: as §1

[11] = compound: CN1CC[C@H](c2c(O)cc(O)c3c(=O)cc(-c4ccccc4Cl)oc23)[C@H](O)C1 [alvocidib]
Outline: as §1

[12] = compound: CN1CCc2c(c3ccccc3n2Cc2ccc(C(=O)NO)cc2)C1 [Tubastatin A]
Outline: as §1

[13] = compound: CNC(=O)C1=CC=CC=C1NC2=NC(=NC=C2Cl)NC3=C(C=C(C=C3)N4CCOCC4)OC
Outline: as §1

[14] = compound: CNC(=O)c1ccc(Nc2ncc(C(F)(F)F)c(NCc3nccnc3N(C)S(C)(=O)=O)n2)cc1 [defactinib]
Outline: as §1

[15] = compound: CNc1nc(-c2ccc3c(N)n[nH]c3c2)cc(N2C[C@@H](C(=O)NC3CCCCC3)CC[C@H]2C)n1
Outline: as §1

[16] = compound: COC(=O)N[C@@H](C)CNc1nccc(-c2cn(C(C)C)nc2-c2cc(Cl)cc(NS(C)(=O)=O)c2F)n1 [encorafenib]
Outline: as §1

[17] = compound: COC(=O)[C@H](CCSC)NC(=O)C1=C(C=C(C=C1)NC[C@H](CS)N)C2=CC=CC=C2
Outline: as §1

[18] = compound: COc1cc(Nc2ncc3c(n2)-c2ccc(Cl)cc2C(c2c(F)cccc2OC)=NC3)ccc1C(=O)O [alisertib]
Outline: as §1

[19] = compound: COc1cc2nc(-c3cc(F)ccc3O)nc(N[C@@H]3CNC[C@H]3C(C)(C)O)c2cc1OC
Outline: as §1

[20] = compound: COc1cc2ncnc(Nc3ccc(F)c(Cl)c3)c2cc1OCCCN1CCOCC1 [gefitinib]
Outline: as §1

UniProt O95793, sequence (O95793 whole entry, looked up): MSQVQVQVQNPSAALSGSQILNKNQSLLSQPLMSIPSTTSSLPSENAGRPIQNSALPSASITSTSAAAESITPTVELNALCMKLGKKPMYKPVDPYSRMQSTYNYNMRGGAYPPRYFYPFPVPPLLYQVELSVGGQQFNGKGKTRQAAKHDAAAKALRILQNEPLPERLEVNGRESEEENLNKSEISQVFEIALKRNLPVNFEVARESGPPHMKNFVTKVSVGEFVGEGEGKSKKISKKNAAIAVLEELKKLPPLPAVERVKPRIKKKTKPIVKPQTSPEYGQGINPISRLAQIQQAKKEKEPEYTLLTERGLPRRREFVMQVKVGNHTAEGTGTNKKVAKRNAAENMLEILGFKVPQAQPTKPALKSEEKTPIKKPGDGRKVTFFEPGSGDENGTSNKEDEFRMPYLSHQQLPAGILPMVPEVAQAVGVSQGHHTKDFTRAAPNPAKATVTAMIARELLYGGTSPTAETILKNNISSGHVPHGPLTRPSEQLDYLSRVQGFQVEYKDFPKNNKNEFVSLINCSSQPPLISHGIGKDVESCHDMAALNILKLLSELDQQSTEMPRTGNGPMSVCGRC
UniProt P19623, sequence (P19623 whole entry, looked up): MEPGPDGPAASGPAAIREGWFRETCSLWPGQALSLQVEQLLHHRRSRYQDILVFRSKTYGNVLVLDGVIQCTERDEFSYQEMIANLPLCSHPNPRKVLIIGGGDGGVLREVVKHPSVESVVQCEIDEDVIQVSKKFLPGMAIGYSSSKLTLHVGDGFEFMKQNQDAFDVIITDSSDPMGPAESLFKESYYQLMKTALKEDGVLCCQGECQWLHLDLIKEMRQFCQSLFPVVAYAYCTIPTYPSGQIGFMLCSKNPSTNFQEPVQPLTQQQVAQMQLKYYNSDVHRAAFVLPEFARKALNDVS
UniProt O75528, sequence (O75528 whole entry, looked up): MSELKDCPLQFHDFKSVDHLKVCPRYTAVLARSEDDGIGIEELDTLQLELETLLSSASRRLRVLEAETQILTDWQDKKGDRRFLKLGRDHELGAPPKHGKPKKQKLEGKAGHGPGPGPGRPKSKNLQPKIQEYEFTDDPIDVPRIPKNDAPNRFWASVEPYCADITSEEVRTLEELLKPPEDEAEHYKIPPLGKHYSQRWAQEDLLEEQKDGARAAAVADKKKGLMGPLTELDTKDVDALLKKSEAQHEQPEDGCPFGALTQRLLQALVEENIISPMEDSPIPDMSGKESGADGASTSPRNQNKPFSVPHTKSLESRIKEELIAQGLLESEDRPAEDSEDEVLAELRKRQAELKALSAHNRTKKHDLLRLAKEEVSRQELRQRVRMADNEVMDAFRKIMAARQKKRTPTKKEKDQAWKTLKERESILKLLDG
UniProt O15198, sequence (O15198 whole entry, looked up): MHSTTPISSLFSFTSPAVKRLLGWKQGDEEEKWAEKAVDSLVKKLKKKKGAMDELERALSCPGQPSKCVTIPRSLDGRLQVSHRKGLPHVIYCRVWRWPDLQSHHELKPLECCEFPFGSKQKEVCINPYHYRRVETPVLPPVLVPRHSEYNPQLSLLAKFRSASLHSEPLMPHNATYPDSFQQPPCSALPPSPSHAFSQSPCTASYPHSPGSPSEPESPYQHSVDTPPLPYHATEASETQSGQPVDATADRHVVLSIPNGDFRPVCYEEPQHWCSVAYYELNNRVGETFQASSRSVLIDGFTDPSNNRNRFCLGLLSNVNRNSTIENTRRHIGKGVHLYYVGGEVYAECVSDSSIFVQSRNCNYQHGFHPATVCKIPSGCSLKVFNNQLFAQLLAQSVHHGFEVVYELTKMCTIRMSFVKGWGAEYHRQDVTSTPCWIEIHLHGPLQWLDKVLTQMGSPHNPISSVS
UniProt Q9UNE7, sequence (Q9UNE7 whole entry, looked up): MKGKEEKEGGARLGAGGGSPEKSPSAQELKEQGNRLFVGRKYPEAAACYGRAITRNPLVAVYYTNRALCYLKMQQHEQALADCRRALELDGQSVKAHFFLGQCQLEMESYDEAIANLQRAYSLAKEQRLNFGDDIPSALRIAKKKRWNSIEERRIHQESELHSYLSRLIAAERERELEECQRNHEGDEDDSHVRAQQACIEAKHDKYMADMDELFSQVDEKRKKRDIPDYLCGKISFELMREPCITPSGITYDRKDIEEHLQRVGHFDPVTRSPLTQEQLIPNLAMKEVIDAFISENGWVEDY
UniProt Q9NP77, sequence (Q9NP77 whole entry, looked up): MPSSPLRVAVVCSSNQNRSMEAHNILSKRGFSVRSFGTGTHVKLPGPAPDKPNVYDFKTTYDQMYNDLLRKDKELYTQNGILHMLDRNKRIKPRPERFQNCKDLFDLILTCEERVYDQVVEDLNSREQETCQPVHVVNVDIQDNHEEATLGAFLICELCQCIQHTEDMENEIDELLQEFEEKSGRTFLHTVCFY
UniProt Q8WVK7, sequence (Q8WVK7 whole entry, looked up): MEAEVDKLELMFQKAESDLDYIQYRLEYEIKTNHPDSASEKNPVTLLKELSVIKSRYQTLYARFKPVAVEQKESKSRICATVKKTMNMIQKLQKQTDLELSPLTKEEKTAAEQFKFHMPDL
UniProt O14975, sequence (O14975 whole entry, looked up): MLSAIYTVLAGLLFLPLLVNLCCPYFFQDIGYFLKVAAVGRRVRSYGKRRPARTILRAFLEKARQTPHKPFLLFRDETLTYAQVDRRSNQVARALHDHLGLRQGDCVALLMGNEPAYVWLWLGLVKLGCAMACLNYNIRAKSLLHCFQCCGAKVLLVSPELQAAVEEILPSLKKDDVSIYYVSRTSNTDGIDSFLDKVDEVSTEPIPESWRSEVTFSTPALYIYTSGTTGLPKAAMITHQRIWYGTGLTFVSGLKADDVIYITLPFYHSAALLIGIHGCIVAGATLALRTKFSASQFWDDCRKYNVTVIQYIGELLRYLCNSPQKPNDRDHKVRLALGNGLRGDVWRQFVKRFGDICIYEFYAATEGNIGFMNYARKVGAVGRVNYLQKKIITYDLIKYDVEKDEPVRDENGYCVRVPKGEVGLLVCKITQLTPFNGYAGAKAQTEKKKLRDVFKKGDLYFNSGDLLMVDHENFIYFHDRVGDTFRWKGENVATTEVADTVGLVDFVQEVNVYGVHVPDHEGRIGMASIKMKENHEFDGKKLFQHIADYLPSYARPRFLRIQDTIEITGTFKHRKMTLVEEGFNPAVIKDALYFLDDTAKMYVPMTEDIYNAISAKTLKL
UniProt Q9BXS9, sequence (Q9BXS9 whole entry, looked up): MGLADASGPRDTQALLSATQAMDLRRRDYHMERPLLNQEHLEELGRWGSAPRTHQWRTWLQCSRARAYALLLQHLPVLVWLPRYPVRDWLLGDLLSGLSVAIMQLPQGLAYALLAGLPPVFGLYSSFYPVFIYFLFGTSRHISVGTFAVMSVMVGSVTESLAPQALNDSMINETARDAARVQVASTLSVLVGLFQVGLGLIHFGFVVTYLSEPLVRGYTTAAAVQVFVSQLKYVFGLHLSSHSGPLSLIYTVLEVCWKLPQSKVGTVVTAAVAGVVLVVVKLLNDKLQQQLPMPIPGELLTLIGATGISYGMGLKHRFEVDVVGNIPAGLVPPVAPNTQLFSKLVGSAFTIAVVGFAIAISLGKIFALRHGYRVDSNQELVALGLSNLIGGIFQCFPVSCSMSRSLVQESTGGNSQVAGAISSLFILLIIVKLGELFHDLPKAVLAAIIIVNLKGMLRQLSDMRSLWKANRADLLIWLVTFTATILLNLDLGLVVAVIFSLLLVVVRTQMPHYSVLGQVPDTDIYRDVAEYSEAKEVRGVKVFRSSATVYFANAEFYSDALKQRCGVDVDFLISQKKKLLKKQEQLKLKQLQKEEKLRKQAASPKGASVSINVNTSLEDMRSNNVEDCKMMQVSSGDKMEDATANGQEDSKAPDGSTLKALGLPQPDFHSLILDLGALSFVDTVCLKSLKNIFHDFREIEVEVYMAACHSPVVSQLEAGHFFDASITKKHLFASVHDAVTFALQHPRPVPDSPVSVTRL
UniProt Q16637, sequence (Q16637 whole entry, looked up): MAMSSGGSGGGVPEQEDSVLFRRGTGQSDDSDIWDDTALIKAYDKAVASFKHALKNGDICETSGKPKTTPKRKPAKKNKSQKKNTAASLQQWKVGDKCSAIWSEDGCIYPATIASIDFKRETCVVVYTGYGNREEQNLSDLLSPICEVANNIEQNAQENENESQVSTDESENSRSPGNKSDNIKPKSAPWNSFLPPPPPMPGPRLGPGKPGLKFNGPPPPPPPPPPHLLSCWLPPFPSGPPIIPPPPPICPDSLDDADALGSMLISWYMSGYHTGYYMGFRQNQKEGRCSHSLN
UniProt O95926, sequence (O95926 whole entry, looked up): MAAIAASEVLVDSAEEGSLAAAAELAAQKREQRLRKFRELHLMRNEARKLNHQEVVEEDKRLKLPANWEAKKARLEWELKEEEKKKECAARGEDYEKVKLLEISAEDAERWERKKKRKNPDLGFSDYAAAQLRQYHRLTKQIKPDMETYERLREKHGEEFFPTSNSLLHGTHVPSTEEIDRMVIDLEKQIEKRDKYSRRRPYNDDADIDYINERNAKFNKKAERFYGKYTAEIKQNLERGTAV
UniProt P62306, sequence (P62306 whole entry, looked up): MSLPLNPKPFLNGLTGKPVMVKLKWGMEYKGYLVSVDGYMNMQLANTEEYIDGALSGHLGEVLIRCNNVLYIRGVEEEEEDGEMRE
UniProt Q16563, sequence (Q16563 whole entry, looked up): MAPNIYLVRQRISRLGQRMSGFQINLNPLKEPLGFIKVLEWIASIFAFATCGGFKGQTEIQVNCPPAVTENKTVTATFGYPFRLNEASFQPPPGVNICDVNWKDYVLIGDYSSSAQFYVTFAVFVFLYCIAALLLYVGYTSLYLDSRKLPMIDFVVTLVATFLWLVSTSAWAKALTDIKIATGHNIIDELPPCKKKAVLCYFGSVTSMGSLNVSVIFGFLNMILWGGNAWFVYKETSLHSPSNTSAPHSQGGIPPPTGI

Row | Target | log2 fold change [1] | log2 fold change [2] | log2 fold change [3] | log2 fold change [4] | log2 fold change [5] | log2 fold change [6] | log2 fold change [7] | log2 fold change [8] | log2 fold change [9] | log2 fold change [10] | log2 fold change [11] | log2 fold change [12] | log2 fold change [13] | log2 fold change [14] | log2 fold change [15] | log2 fold change [16] | log2 fold change [17] | log2 fold change [18] | log2 fold change [19] | log2 fold change [20]
1 | STAU1 (UniProt O95793) | 0.027 | 0.003 | 0.01 | 0 | -0.013 | 0.069 | 0.25 | -0.103 | 0.004 | -0.039 | 0.062 | -0.06 | 0.051 | 0.027 | -0.04 | 0.078 | -0.009 | 0.072 | -0.007 | 0.012
2 | SMARCA4 (UniProt P51532) | 0.011 | 0.006 | 0.038 | -0.058 | -0.024 | 0.02 | -0.044 | -0.024 | 0.011 | 0.034 | 0.004 | -0.078 | -0.007 | 0.002 | -0.003 | 0.021 | 0.056 | 0.019 | -0.002 | -0.001
3 | SSU72 (UniProt Q9NP77) | -0.018 | 0.001 | 0.018 | -0.064 | -0.045 | -0.049 | -0.325 (active) | 0.171 | -0.001 | 0.018 | -0.127 | -0.05 | -0.035 | -0.026 | -0.032 | -0.04 | 0.183 | -0.016 | -0.013 | -0.004
4 | SMTN isoform 6 (UniProt P53814) | 0.021 | 0.061 | 0.018 | -0.007 | -0.078 | -0.026 | -0.036 | -0.006 | 0.013 | -0.051 | -0.04 | -0.019 | 0.071 | -0.103 | -0.013 | -0.002 | -0.085 | 0.055 | -0.005 | 0.005
5 | SKA2 (UniProt Q8WVK7) | 0 | 0.014 | 0.078 | 0 | -0.043 | 0.02 | -0.032 | -0.015 | 0.028 | -0.097 | 0.003 | -0.119 | -0.077 | -0.014 | -0.02 | 0.032 | -0.001 | 0.036 | -0.009 | 0.006
6 | SMC6 (UniProt Q96SB8) | 0.044 | 0.01 | 0.014 | 0.047 | -0.031 | 0.012 | -0.036 | 0.024 | 0.046 | 0.027 | -0.017 | -0.087 | 0.049 | -0.003 | -0.004 | -0.02 | 0.045 | -0.018 | -0.013 | 0.007
7 | SLC26A6 (UniProt Q9BXS9) | 0.106 | 0.086 | 0.421 (active) | 0.055 | 0.008 | 0.017 | -0.095 | 0.036 | -0.126 | 0.005 | -0.095 | -0.05 | -0.004 | 0.055 | 0.086 | -0.016 | -0.111 | 0.06 | -0.056 | -0.022
8 | SRM (UniProt P19623) | -0.004 | -0.003 | -0.008 | -0.02 | -0.034 | -0.001 | 0.015 | 0 | 0.02 | 0.011 | 0.008 | -0.014 | -0.014 | -0.03 | -0.03 | -0.011 | 0.083 | -0.03 | 0.016 | 0.011
9 | SNRPF (UniProt P62306) | 0.023 | 0.002 | 0.045 | 0.067 | 0.032 | -0.051 | -0.35 (active) | 0.24 | -0.044 | 0.042 | -0.119 | -0.028 | -0.02 | 0.014 | -0.034 | 0.021 | 0.014 | -0.03 | 0.022 | 0.084
10 | STUB1 (UniProt Q9UNE7) | 0.01 | 0.02 | -0.007 | -0.072 | -0.051 | 0.018 | -0.015 | -0.03 | 0.006 | 0.004 | -0.012 | -0.193 | 0.003 | -0.029 | 0.026 | -0.025 | 0.135 | 0.003 | 0.007 | -0.003
11 | SMN1 (UniProt Q16637) | 0.031 | 0.075 | -0.056 | -0.026 | 0 | -0.037 | -0.073 | -0.031 | 0.053 | -0.039 | -0.05 | -0.173 | 0.017 | -0.023 | -0.01 | 0.03 | 0.149 | 0.062 | -0.024 | -0.064
12 | SLC27A2 (UniProt O14975) | 0.089 | 0.009 | 0.029 | -0.033 | -0.084 | -0.063 | -0.024 | 0.082 | -0.021 | 0.159 | 0.005 | -0.009 | 0.216 | -0.044 | 0.172 | 0.063 | 0.019 | 0.002 | 0.017 | -0.089
13 | SYF2 (UniProt O95926) | -0.012 | -0.042 | -0.039 | 0.096 | 0.038 | -0.044 | -0.043 | 0.028 | 0.015 | -0.008 | 0.004 | 0.039 | 0.103 | -0.034 | 0.049 | 0.038 | 0.033 | 0.018 | 0.058 | 0.038
14 | SMAD9 (UniProt O15198) | -0.045 | -0.003 | 0.032 | -0.011 | 0.024 | 0.111 | 0.021 | 0.048 | 0.08 | 0.007 | 0.008 | -0.075 | 0.089 | -0.081 | 0.011 | 0.014 | -0.014 | 0.052 | 0.047 | -0.028
15 | SYPL1 (UniProt Q16563) | -0.006 | -0.019 | 0.076 | 0.004 | 0.032 | -0.011 | -0.418 (active) | 0.194 | 0.01 | 0.023 | -0.132 | 0.057 | -0.007 | -0.014 | 0.029 | 0.013 | -0.022 | 0.016 | 0.012 | -0.033
16 | TADA3 (UniProt O75528) | -0.007 | 0.004 | 0.002 | 0.008 | -0.006 | -0.022 | -0.122 | 0.006 | -0.017 | -0.012 | 0.001 | -0.04 | 0.044 | -0.007 | 0.06 | 0.029 | -0.024 | 0 | 0.001 | 0.03
